Experiment [1] is described as follows: APR_HepG2_P-H2AX_72hr: Apredica 72-hour HepG2 Assay for H2AX Phosphorylation (AID 2282916).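 Also: phospho-histone H2A.x immunostain intensity per cell marking DNA damage.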 As to conditions: imaging, actives raise or lower the signal. The procedure, abridged: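 Phospho-H2A.x imaging endpoint in HepG2 after 72 hr compound exposure (0.39–200 uM, duplicate wells). Activity derived by bidirectional curve fitting with DMSO as baseline.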
A short description of experiment [2]: APR_HepG2_MitoMembPot_72hr: Apredica 72-hour HepG2 Assay for Mitochondrial Membrane Potential (AID 2282917). As to conditions: imaging, actives raise or lower the signal. The procedure, abridged:
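HepG2 cells dosed 72 hr with compound at 0.39–200 uM in duplicate, 0.5% v/v DMSO final. Mitochondria stained with 250 nM MitoTracker Red CMXRos for 30 min before formaldehyde fixation, imaged by high-content fluorescence; bidirectional fit versus DMSO.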

Experiment [3] in a line: APR_HepG2_MitoticArrest_72hr: Apredica 72-hour HepG2 Assay for Mitotic Arrest (AID 2282918). As to conditions: high-content imaging, actives raise or lower the signal. The procedure, abridged: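 Read-out is phospho-histone H3 immunofluorescence with Hoechst nuclear segmentation, imaged at 20x. Human HepG2 liver cells received ten concentrations (0.39–200 uM, final DMSO 0.5% v/v) for 72 hr before fixation. Gain or loss of signal was fitted relative to DMSO.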

The nature of experiment [4]: APR_HepG2_MicrotubuleCSK_72hr: Apredica 72-hour HepG2 Assay for Microtubule CSK Stabilty (AID 2282919). To be noted: HepG2 microtubule cytoskeleton, high-content imaging, actives raise or lower the signal. The procedure, abridged: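 HepG2, 72 hr cmpd exposure, 0.39–200 uM (10 pts, duplicate), 0.5% DMSO. 3.7% formaldehyde fix, 0.5% Triton perm, anti-alpha-tubulin/Cy5 plus Hoechst. HCS fluorescence intensity; bidirectional fit vs DMSO baseline; taxol as positive control.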

Experiment [5] in a line: APR_HepG2_P-H2AX_24hr: Apredica 24-hour HepG2 Assay for H2AX Phosphorylation (AID 2282920). To be noted: high-content imaging, actives raise or lower the signal. Summed up:
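HepG2, 24 hr, cpd 0.39–200 uM (10 conc, duplicate), DMSO 0.5% v/v final. Fix 3.7% formaldehyde, Triton X-100 permeabilize, anti-phospho-H2A.x 1:200 + Hoechst 2 ug/mL. Imaged, bidirectional fit vs DMSO.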

Experiment [6] is described as follows: APR_HepG2_StressKinase_72hr: Apredica 72-hour HepG2 Assay for Stress Kinase (AID 2282921). To be noted: HepG2 stress kinase (phospho-c-Jun) imaging, actives raise or lower the signal. Summed up: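 Stress kinase signal reflects nuclear phospho-c-Jun staining in fixed, permeabilized cells exposed 72 h to compound at 0.39–200 uM; DMSO-normalized, fitted for increases or decreases.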

The nature of experiment [7]: APR_HepG2_StressKinase_24hr: Apredica 24-hour HepG2 Assay for Stress Kinase (AID 2282922). As to conditions: HepG2 stress kinase (phospho-c-Jun) imaging, actives raise or lower the signal. Summed up: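 Read-out: phospho-c-Jun immunofluorescence (Cy3 secondary) quantified by high-content imaging at 20x, nuclei defined by Hoechst 33342. Human HepG2 liver cells dosed 24 hr, 0.39–200 uM, DMSO 0.5% v/v; gain or loss of signal fitted relative to DMSO.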

Experiment [8] is described as follows: APR_HepG2_p53Act_72hr: Apredica 72-hour HepG2 Assay for p53 Activation (AID 2282923).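 Also: average cellular p53 protein immunofluorescence intensity in HepG2 cells.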 As to conditions: high-content imaging, actives raise or lower the signal. Summed up: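 Fixed-cell p53 staining (sheep primary, Cy5 secondary) measured by fluorescence imaging following 72 hr treatment at 0.39–200 uM in 0.5% DMSO; DMSO served as negative control and baseline.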

Experiment [9] in a line: APR_HepG2_MitoMass_72hr: Apredica 72-hour HepG2 Assay for Mitochondrial Mass (AID 2282924).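 Also: MitoTracker Red CMXRos stain intensity per cell imaged as mitochondrial mass.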 As to conditions: high-content imaging, actives raise or lower the signal. Summed up: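 Read-out: MitoTracker Red fluorescence intensity from automated imaging (20x, six fields per well) in human HepG2 liver cells. Dosing ran 72 hr, 0.39–200 uM, 0.5% DMSO; bidirectional curve fitting versus DMSO baseline.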

Experiment [10] can be described thus: APR_HepG2_NuclearSize_72hr: Apredica 72-hour HepG2 Assay for Nuclear Size (AID 2282925). To be noted: high-content imaging, actives raise or lower the signal. Summed up:
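Read-out: nuclear diameter from Hoechst 33342 images (ArrayScan, 20x, six fields/well), via cell-cycle image analysis. HepG2 were dosed 0.39–200 uM for 72 hr in 0.5% DMSO. Bidirectional fit relative to DMSO.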

Activity calls are given as the source filed them. The calls were made as follows: active = hit-call score of the fitted dose curve at least 0.9, where 1 is the maximum; inactive = score below 0.9.

Regarding `O=C1CCCCCN1`, the call in [1], in experiment [2], in experiment [3], in experiment [4], in experiment [5] and in [6] was inactive. Further, the compound was classed as inactive in experiment [7], in experiment [8], in [9] and in [10].
As to `Cc1ccc(O)cc1`, the compound was called inactive in experiment [1], in experiment [2], in experiment [3], in [4], in experiment [5] and in experiment [6]. In addition, the result in experiment [7], in experiment [8], in experiment [9] and in experiment [10] was inactive.
Take `O=P(OC(CCl)CCl)(OC(CCl)CCl)OC(CCl)CCl`: the AC50 in [1] is 47.5 µM (active); in experiment [2] it was 50 µM (active); in [3], 39.6 µM (active); in [5], 43.4 µM (active); in experiment [6], 59.2 µM (active). In addition, the outcome in experiment [4], in experiment [7], in [8], in experiment [9] and in experiment [10] was inactive.
Take `CC(C)CCCCCCCOC(=O)CCCCC(=O)OCCCCCCCC(C)C`: the compound was classed as inactive in experiment [1], in experiment [2], in experiment [3], in [4], in [5] and in experiment [6]. For the same compound, the result in experiment [7], in experiment [8], in experiment [9] and in [10] was inactive.
For the compound `Fc1ccccc1[C@@H](F)COC1CCC(Nc2ncnc3[nH]ncc23)CC1` (some centres not stated), the AC50 was 51.3 µM (active) in [1]; 60 µM (active) in experiment [3]; 81.2 µM (active) in experiment [4]; 74.9 µM (active) in experiment [5]; 55.6 µM (active) in experiment [8]. The outcome in experiment [2], in experiment [6], in experiment [7], in [9] and in [10] was inactive.
For `CCCCCCCCCCCCc1ccccc1`, the outcome in experiment [1], in experiment [2], in experiment [3], in experiment [5], in experiment [6] and in experiment [7] was inactive. For the same compound, the compound was called inactive in [8], in [9] and in [10].
On to `Clc1nc(Cl)c(Cl)c(Cl)c1Cl`, for which the AC50 in experiment [1] is 57.5 µM (active); in [3], 34.1 µM (active); in experiment [5] it was 41.2 µM (active); in experiment [6] it was 68.5 µM (active); in [7] it was 53.2 µM (active); in experiment [8], 25 µM (active). For the same compound, the AC50 was 89.9 µM (active) in experiment [9] and 96.9 µM (active) in experiment [10]. For the same compound, the compound was called inactive in [2] and in experiment [4].
In the case of `CCN(C(=O)c1cc(C)cc(OC[C@H](C)Nc2ccncc2)c1)C(C)C`, the outcome in [1], in experiment [2], in experiment [3], in experiment [4], in experiment [5] and in [6] was inactive. The outcome in experiment [7], in [8], in experiment [9] and in experiment [10] was inactive.
`CC(C)(O)c1coc(S(=O)(=O)NC(=O)Nc2c3c(cc4c2CCC4)CCC3)c1`: the outcome in experiment [1], in experiment [2], in experiment [3], in experiment [4], in [5] and in experiment [6] was inactive. The call in experiment [7], in experiment [8], in experiment [9] and in [10] was inactive.
For `C=CC(=C)CCC=C(C)C`, the result in [1], in experiment [2], in [3], in [4], in [5] and in [6] was inactive. Also, the compound was called inactive in experiment [7], in [8], in experiment [9] and in [10].
Take `CC(C)=CCCC(C)=CC=O`: the call in [1], in [2], in experiment [3], in [4], in experiment [5] and in experiment [6] was inactive. In addition, the call in experiment [7], in experiment [8], in experiment [9] and in experiment [10] was inactive.
Consider `CC(O)CN(CCN(CC(C)O)CC(C)O)CC(C)O` (configuration not stated), for which the compound was called inactive in [1], in experiment [2], in experiment [3], in experiment [5], in experiment [6] and in experiment [7]. In addition, the compound was classed as inactive in experiment [8], in experiment [9] and in experiment [10].
Turning to `O=C1CCC(N2C(=O)c3ccccc3C2=O)C(=O)N1` (configuration not stated), the compound was classed as inactive in experiment [1], in experiment [2], in experiment [3], in experiment [5], in experiment [6] and in experiment [7]. In addition, the compound was called inactive in experiment [8], in experiment [9] and in experiment [10].
For `O=C(O)c1cccc(Oc2ccccc2)c1`, the outcome in experiment [1], in experiment [2], in experiment [3], in experiment [4], in experiment [5] and in experiment [6] was inactive. For the same compound, the compound was classed as inactive in experiment [7], in experiment [8], in experiment [9] and in [10].
As for `Cc1c(-c2cccnc2)c2ccccc2n1CCCCC(=O)O`, the compound was called inactive in experiment [1], in [2], in experiment [3], in [4], in [5] and in experiment [6]. Further, the result in experiment [7], in experiment [8], in [9] and in [10] was inactive.

As a reminder, the AC50 is the midpoint of the concentration-response curve, whichever way the signal moves.
